Source: ChEMBL document CHEMBL1961873, “Compounds: GSK PKIS; Assays: Nanosyn kinase panel” (2012)

The compounds below were run on Mast/stem cell growth factor receptor Kit (Homo sapiens), P10721 [D816V]. Details: at 1 µM.
Mast/stem cell growth factor receptor Kit (Homo sapiens), P10721 [D816V], sequence (P10721 whole entry D816V): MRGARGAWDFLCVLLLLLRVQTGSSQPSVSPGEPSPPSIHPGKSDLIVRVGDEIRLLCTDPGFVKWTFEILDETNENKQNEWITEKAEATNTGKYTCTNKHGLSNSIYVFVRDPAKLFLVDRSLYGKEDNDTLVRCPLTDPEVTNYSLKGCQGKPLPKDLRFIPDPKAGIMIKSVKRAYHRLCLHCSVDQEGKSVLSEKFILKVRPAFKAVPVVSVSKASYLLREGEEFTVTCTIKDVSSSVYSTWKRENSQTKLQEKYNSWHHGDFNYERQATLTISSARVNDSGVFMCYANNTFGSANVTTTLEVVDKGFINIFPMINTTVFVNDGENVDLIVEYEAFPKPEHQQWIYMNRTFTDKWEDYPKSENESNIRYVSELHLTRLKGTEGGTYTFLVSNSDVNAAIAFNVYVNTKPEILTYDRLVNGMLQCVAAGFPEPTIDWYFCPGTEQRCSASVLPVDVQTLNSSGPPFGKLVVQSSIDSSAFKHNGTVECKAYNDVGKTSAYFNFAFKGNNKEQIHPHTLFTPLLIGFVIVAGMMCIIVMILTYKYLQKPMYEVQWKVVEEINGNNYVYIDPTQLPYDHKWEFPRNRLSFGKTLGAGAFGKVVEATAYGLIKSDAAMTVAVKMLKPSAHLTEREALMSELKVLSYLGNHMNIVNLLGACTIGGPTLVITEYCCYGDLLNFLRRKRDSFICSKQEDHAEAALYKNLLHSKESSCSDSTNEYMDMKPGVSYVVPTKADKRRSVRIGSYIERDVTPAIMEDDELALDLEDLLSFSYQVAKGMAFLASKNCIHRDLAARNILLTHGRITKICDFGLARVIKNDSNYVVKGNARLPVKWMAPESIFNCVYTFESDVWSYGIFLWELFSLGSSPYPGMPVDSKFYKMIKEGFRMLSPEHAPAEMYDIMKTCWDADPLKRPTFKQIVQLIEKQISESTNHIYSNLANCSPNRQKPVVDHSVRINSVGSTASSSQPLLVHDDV

Compound	inhibition [%]
COc1ccc(-c2cc(-c3c[nH]nc3-c3ccccn3)ccn2)cc1	11.7
CCCN(CCS(C)(=O)=O)Cc1ccc(-c2ccc3ncnc(Nc4ccc(OCc5cccc(F)c5)c(Cl)c4)c3c2)o1	4.14
FC(F)(F)c1cccc(-c2nn3ncccc3c2-c2ccnc(Nc3ccc4c(c3)OCCO4)n2)c1	1.8
CCNC(=O)O[C@H]1CN[C@H](C#Cc2cc3ncnc(Nc4ccc(OCc5cccc(F)c5)c(Cl)c4)c3s2)C1	3.63
COC(=O)Nc1nc2ccc(S(=O)(=O)c3ccc(NC(=O)Nc4cc(C(F)(F)F)ccc4F)cc3)cc2[nH]1	5.14
CC(=O)Nc1cccc(C#Cc2cncnc2Nc2ccc(OCc3cccc(F)c3)c(Cl)c2)c1	0.94
CCOc1ccc2c(-c3ccnc(Nc4cccc(C(F)(F)F)c4)n3)cnn2n1	2.91
CC(=O)NCc1cccc(C#Cc2cncnc2Nc2ccc(OCc3cccc(F)c3)c(Cl)c2)c1	-2.37
Cc1cccc2c1NC(=O)/C2=N\Nc1ccc(S(N)(=O)=O)cc1	-1.26
COc1ccc(-c2nn3ncccc3c2-c2ccnc(Nc3ccc4c(c3)OCCO4)n2)cc1	0.8
Fc1ccc(-c2cc(-c3c[nH]nc3-c3ccccn3)ccn2)cc1	4.27
CCN(CC)S(=O)(=O)c1ccc(OC)c(Nc2ncc(-c3ccccc3)o2)c1	6.46
COc1cccc(-c2c[nH]c3c(N/N=C/c4ccncc4)ncnc23)c1	38.7
c1ccc(-c2nc3n(c2-c2ccc4c(c2)OCO4)CCC3)nc1	0.34
COc1cccc(-n2ncc3c(N/N=C/c4ccc(F)cc4)ncnc32)c1	7.84
Nc1ncc(-c2cccc(S(N)(=O)=O)c2)c2scc(-c3ccc(F)c(Cl)c3)c12	5.44
Cc1ccc2c(-c3ccnc(Nc4ccccc4)n3)c(-c3ccc(F)cc3)nn2n1	-0.04

Compound	inhibition [%]
CS(=O)(=O)CCNCc1ccc(-c2ccc3ncnc(Nc4ccc(OCc5ccccc5)c(C(F)(F)F)c4)c3c2)o1	4.65
NC(=O)c1sc(-n2cnc3ccc(C(F)(F)F)cc32)cc1OCc1ccccc1Br	5.73
CCn1c(-c2nonc2N)nc2ccccc21	-1.08
NS(=O)(=O)c1ccc(Nc2ncc(-c3ccccc3)o2)cc1	2.25
COc1ccc2[nH]c3c4[nH]c5ccc(OC)cc5c4c4c(c3c2c1)C(=O)NC4=O	75.4
Nc1nc(-c2ccc(F)cc2)c(-c2ccc3ncccc3n2)s1	5.04
COc1ccc(CNC(=O)c2ccc(-c3cc(-c4nnc(C)o4)ccc3C)cc2)cc1	4.89
O=C(O[C@H]1CN[C@H](C#Cc2cc3ncnc(Nc4ccc(Cc5ccccc5)cc4)c3s2)C1)N1CCOCC1	1.8
N#Cc1c(NC(=O)CN2CCOCC2)sc2c1CCCC2	3.93
Cc1cccc(Nc2ncc(-c3ccccc3)o2)c1	-0.48
O=C(Nc1n[nH]c2cc(-c3ccc(F)cc3)ccc12)C1CC1	5.66
COC(=O)c1sc(-n2cnc3cc(OC)c(OC)cc32)cc1OCc1ccccc1C(F)(F)F	2.88
Cc1ccc(O)cc1Nc1ccnc2cc(-c3ccccn3)ccc12	73.7
CCc1nn2ncccc2c1-c1ccnc(NC2CC2)n1	1.83
CCn1cc(-c2ccnc3[nH]ccc23)c(-c2cccc(NC(=O)Nc3ccc(OCc4ccccc4)cc3)c2)n1	-0.05
COc1cc2c(cc1Nc1nc(Nc3ccsc3C(N)=O)c3cc[nH]c3n1)N(C(=O)CN(C)C)CCC2(C)C	7.2

The compounds below were run on Mast/stem cell growth factor receptor Kit (Homo sapiens), P10721 [T670I]. Details: at 0.1 µM.
Mast/stem cell growth factor receptor Kit (Homo sapiens), P10721 [T670I], sequence (P10721 whole entry T670I): as the sequence (P10721 whole entry D816V) above, with T670I, V816D counted along it

Compound	inhibition [%]
COc1ccc(-c2cc(-c3c[nH]nc3-c3ccccn3)ccn2)cc1	4.24
CCCN(CCS(C)(=O)=O)Cc1ccc(-c2ccc3ncnc(Nc4ccc(OCc5cccc(F)c5)c(Cl)c4)c3c2)o1	2.58
FC(F)(F)c1cccc(-c2nn3ncccc3c2-c2ccnc(Nc3ccc4c(c3)OCCO4)n2)c1	0.93
CCNC(=O)O[C@H]1CN[C@H](C#Cc2cc3ncnc(Nc4ccc(OCc5cccc(F)c5)c(Cl)c4)c3s2)C1	2.76
COC(=O)Nc1nc2ccc(S(=O)(=O)c3ccc(NC(=O)Nc4cc(C(F)(F)F)ccc4F)cc3)cc2[nH]1	1.09
CC(=O)Nc1cccc(C#Cc2cncnc2Nc2ccc(OCc3cccc(F)c3)c(Cl)c2)c1	0.96
CCOc1ccc2c(-c3ccnc(Nc4cccc(C(F)(F)F)c4)n3)cnn2n1	1.24
CC(=O)NCc1cccc(C#Cc2cncnc2Nc2ccc(OCc3cccc(F)c3)c(Cl)c2)c1	1.52
Cc1cccc2c1NC(=O)/C2=N\Nc1ccc(S(N)(=O)=O)cc1	6.87
COc1ccc(-c2nn3ncccc3c2-c2ccnc(Nc3ccc4c(c3)OCCO4)n2)cc1	3.74
Fc1ccc(-c2cc(-c3c[nH]nc3-c3ccccn3)ccn2)cc1	4.29
CCN(CC)S(=O)(=O)c1ccc(OC)c(Nc2ncc(-c3ccccc3)o2)c1	3.41
COc1cccc(-c2c[nH]c3c(N/N=C/c4ccncc4)ncnc23)c1	7.21
c1ccc(-c2nc3n(c2-c2ccc4c(c2)OCO4)CCC3)nc1	2.34
COc1cccc(-n2ncc3c(N/N=C/c4ccc(F)cc4)ncnc32)c1	5.29
Nc1ncc(-c2cccc(S(N)(=O)=O)c2)c2scc(-c3ccc(F)c(Cl)c3)c12	3.88
Cc1ccc2c(-c3ccnc(Nc4ccccc4)n3)c(-c3ccc(F)cc3)nn2n1	0.33

Compound	inhibition [%]
CS(=O)(=O)CCNCc1ccc(-c2ccc3ncnc(Nc4ccc(OCc5ccccc5)c(C(F)(F)F)c4)c3c2)o1	3.39
NC(=O)c1sc(-n2cnc3ccc(C(F)(F)F)cc32)cc1OCc1ccccc1Br	2.58
CCn1c(-c2nonc2N)nc2ccccc21	2.82
NS(=O)(=O)c1ccc(Nc2ncc(-c3ccccc3)o2)cc1	14.9
COc1ccc2[nH]c3c4[nH]c5ccc(OC)cc5c4c4c(c3c2c1)C(=O)NC4=O	6.78
Nc1nc(-c2ccc(F)cc2)c(-c2ccc3ncccc3n2)s1	4.73
COc1ccc(CNC(=O)c2ccc(-c3cc(-c4nnc(C)o4)ccc3C)cc2)cc1	2.12
O=C(O[C@H]1CN[C@H](C#Cc2cc3ncnc(Nc4ccc(Cc5ccccc5)cc4)c3s2)C1)N1CCOCC1	1.94
N#Cc1c(NC(=O)CN2CCOCC2)sc2c1CCCC2	4.93
Cc1cccc(Nc2ncc(-c3ccccc3)o2)c1	4.58
O=C(Nc1n[nH]c2cc(-c3ccc(F)cc3)ccc12)C1CC1	3.36
COC(=O)c1sc(-n2cnc3cc(OC)c(OC)cc32)cc1OCc1ccccc1C(F)(F)F	4.55
Cc1ccc(O)cc1Nc1ccnc2cc(-c3ccccn3)ccc12	4.94
CCc1nn2ncccc2c1-c1ccnc(NC2CC2)n1	1.32
CCn1cc(-c2ccnc3[nH]ccc23)c(-c2cccc(NC(=O)Nc3ccc(OCc4ccccc4)cc3)c2)n1	-1.41
COc1cc2c(cc1Nc1nc(Nc3ccsc3C(N)=O)c3cc[nH]c3n1)N(C(=O)CN(C)C)CCC2(C)C	5.12
